KB-V1 MDR tox: qHTS assay for MDR1-selective chemotherapeutics: Primary screen using the drug-selected MDR subline cells KB-V1; Potency, µM (highest dose often 46.1 µM), most hits filed as cytotoxic; 400,000 compounds, 3.4% hits; KB-V1 MDR cells viability, CellTiter-Glo, 72 h; note: potency is the fitted concentration of half-maximal effect; % is set by controls: 0 for no effect and ±100 for the full control effect; nearly all actives have a fitted effect of over 60% in size
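Potencies derive from concentration-effect curves fitted to normalized luminescence (CellTiter-Glo) of KB-V1 cells treated for 72 h at 37 degrees C in phenol-red-free DMEM containing 10% FBS.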
MCF10A rerep: A quantitative high throughput screen for small molecules that induce DNA re-replication in MCF 10a normal breast cells; MCF 10A DNA re-replication, Hoechst nuclear intensity, 48 h; Potency, µM (titrated, usually from 46.1 µM), inactives show at the top dose activity, positive = re-replication, actives largely listed as activators; 350,000 compounds, 2.9% hits; AID 624296, 2012; note: potency is the fitted concentration of half-maximal effect; % of control where 0% means no effect; nearly all actives have a fitted effect of over 50% in size
SW480 rerep: A quantitative high throughput screen for small molecules that induce DNA re-replication in SW480 colon adenocarcinoma cells. SW480 DNA re-replication, Hoechst DNA content imaging, 48 h. Potency, µM (series often up to 46.1 µM), inactives show at the highest dose re-replication activation, most hits filed as activators. 340,000 compounds, 1.8% hits. AID 624297, 2012; note: potency is the fitted concentration of half-maximal effect; % of control where 0% means no effect; nearly all actives have a fitted effect of over 55% in size
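Cells (250 per well) received 23 nL compound or DMSO by pin tool and were kept 48 hr at 37 C, 5% CO2. Nuclei were then stained with Hoechst for 40 min and scanned for DNA content.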
IL1B secr inh: qHTS for Inhibitors of Inflammasome Signaling: IL-1-beta AlphaLISA Primary Screen; THP-1 LPS/ATP IL-1B secretion, AlphaLISA, 16 h; hits give low values; activity change, % at 57.5 µM; 360,000 compounds, 4.7% hits; AID 743279, 2014; in the data active = activity change below about -50%; inconclusive = mostly about -30% to -49%; note: % is set by controls: 0 for no effect and ±100 for the full control effect
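Secreted IL-1B measured by AlphaLISA bead assay after 16 h compound exposure of THP-1 cells; compounds (final up to 57.5 uM) added 1 h before LPS (250 ng/mL) and ATP (1.25 mM) stimulation; lower signal means less secretion.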
KB-3-1 tox: qHTS assay for MDR1-selective chemotherapeutics: Primary screen using the parental adenocarcinoma cell KB-3-1; AID 1347075, 2019; 400,000 compounds, 1.4% hits; KB-3-1 viability, CellTiter-Glo ATP luminescence, 72 h; Potency, µM (titrated, usually from 46.1 µM), actives largely listed as cytotoxic; note: potency is the fitted concentration of half-maximal effect; % is set by controls: 0 for no effect and ±100 for the full control effect; nearly all actives have a fitted effect of over 60% in size
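Multi-concentration cytotoxicity screen in KB-3-1 cells grown in DMEM lacking phenol red with 10% FBS. After 72 h at 37 °C with compound, ATP-dependent luminescence was recorded.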
Numbers without * were called inactive; i = inactive; ? = inconclusive; . = no result shown; ! = not confirmed by another sample; [ ] = remark or other dose. An excerpt weighted towards active compounds, which were near 9.9% of everything screened. Unless noted, calls come from the whole dose curve; as a rule, active = well fitted curve in the direction sought with a large enough effect; inconclusive = small, poorly fitted or top-dose-only effect, or another doubt; inactive = no such curve, though single readings can be large; an effect the other way counts as inactive or inconclusive.

SMILES | KB-V1 MDR tox | MCF10A rerep | SW480 rerep | IL1B secr inh | KB-3-1 tox
Cc1ccc(S(=O)(=O)N2CCC(C(=O)O)CC2)cc1 | i | -6.6% | 6.8% | -4.4 | i
CCc1ccc(-c2cc(C(=O)N3N=C(C(F)F)CC3(O)C(F)F)c3ccccc3n2)cc1 (centres undefined) | 18.4µM* | 9.2µM* | 8.7% | -0.4 | ?
N#CC1CCCc2c1[nH]c1ccc([N+](=O)[O-])cc21 (centres undefined) | i | 6.5% | 0.4% | ? | ?
COCCCN(CC(=O)O)S(=O)(=O)c1cccc(Cl)c1 | i | 3.4% | -8.1% | -1.8 | i
CC1CCN(S(=O)(=O)CCNC(=O)c2ccccc2)CC1 | 13µM* | 8.0% | -3.6% | -2.2 | i
COc1ccc(C)cc1NC(=O)C(=O)NNC(=O)COc1ccc(Cl)cc1 | i | 20.6µM* | -6.5% | 6.3 | i
Cc1cc2c3c(c1)C1(C(=O)N3C(C)(C)CC2C)C(C#N)=C(N)OC2=C1C(=O)CC(C)(C)C2 (centres undefined) | i | 0.7% | -2.3% | -16.4 | i
Cc1ccc(C(=O)Nc2ncc(Cc3ccc(F)cc3)s2)o1 | 9.2µM* | ? | -2.1% | -1.9 | 5.8µM*
O=C(Cc1ccc(F)cc1)Nc1nc(-c2ccc(F)c(F)c2)cs1 | i | 2.3% | 8.5% | ? | ?
Cc1csc2nc3cc(C(N)=O)ccc3c(=O)n12 | ? | -5.4% | -43.3% | 30.7 | i
COc1ccc2[nH]c3c(c2c1)CCN1C(=O)C(CC(=O)NC(C)(C)C)C[C@H](C(=O)N2CCOCC2)[C@@]31CCC1CCCC1 (some centres undefined) | i | -2.7% | ? | 9.6 | i
O=C(CN1C(=O)COc2ccccc2C1=O)c1ccc2c(c1)OCCO2 | i | -6.7% | -6.0% | -2.9 | i
COc1ccc(C#Cc2ccc3c(c2)c(=O)c2ccccc2n3C)cc1 | i | ? | -3.5% | 58.9 | i
COc1cc2c3nnc(-c4ccc(F)cc4)c-3cn(Cc3ccc(F)cc3)c2cc1OC | i | 18.4µM* | ? | 20.8 | ?
CCCCNC(=O)c1nc(-c2ccccc2)oc1-c1ccc(Cl)cc1 | ? | . | . | 0.6 | i
Cc1ccc2cc(CN(CC(C)C)C(=O)C3CCCO3)c(=O)[nH]c2c1 (centres undefined) | ? | 1.5% | -4.2% | 35.8 | i
Nc1c2ccccc2nc2ccccc12 | 2.06µM*! | 18.4µM*! | 23.1µM* | -96.7*! | 5.17µM*
CCCCC1CCC(C(=O)N(CCCC)c2c(N)n(CCCC)c(=O)[nH]c2=O)CC1 (centres undefined) | i | ? | -2.9% | i | ?
O=C(CCNS(=O)(=O)c1cccs1)N1CCN(c2cccc(C(F)(F)F)c2)CC1 | 16.4µM* | 4.3% | -1.9% | -12.3 | i
Cc1ccc(S(=O)(=O)Nc2ccccc2C(=O)N2CCCCC2C)c(C)c1NS(C)(=O)=O (centres undefined) | ? | -34.7% | -23.9% | 3.0 | i
COC(=O)C1CCN(Cc2cn(Cc3ccccc3)nc2-c2cc3ccccc3o2)CC1 | i | -1.7% | 7.1% | -16.7 | i
COc1ccc2cc(C(=O)NCc3ccccc3CN3CCCC3)ccc2c1 | i | 32.9% | 64.1% | -67.7* | ?
Oc1ccc(Cl)c2cccnc12 | ? | ? | 20.6µM* | -29.8 | ?
Cc1c(Cc2ccccc2)sc(NC(=O)/C=C/c2cccc3ccccc23)c1C(N)=O | ? | 2.31µM* | ? | 10.3 | 9.2µM*
CCn1c(SCC(=O)Nc2ccccc2N2CCOCC2)nnc1-c1ccccc1 | 18.4µM* | 16.1% | -2.9% | -3.8 | i
CC(C)=C[C@@H]1C[C@H](C)[C@H]2CC[C@H](C)c3c(O)c(O)c(C)c1c32 | i | ? | 13.8% | -7.5 | i
Cc1ccccc1NC1=C/C(=N\S(=O)(=O)c2cccs2)c2ccccc2C1=O | 7.31µM* | ? | 4.11µM* | -93.5* | ?
CCOC(=O)c1c(CN2CCNCC2)nc2ccc(Cl)cc2c1-c1ccccc1 | 23.1µM* | ? | ? | -64.2* | ?
CC1(C)C2CCC1(CS(=O)(=O)Nc1ccccc1)C(=O)C2 (centres undefined) | i | -23.5% | -0.3% | -3.4 | i
CC(C)(C)c1cc(NC(=O)CSc2nncs2)n(-c2ccccc2)n1 | i | -2.6% | -3.1% | -13.1 | i

Assay outcomes: PubChem, National Center for Advancing Translational Sciences (NCATS)
